The source of these data is PubChem BioAssay (Tox21).

Each structure is given as a SMILES string. Several values for one entry are separate records, joined by “and”; a condition that tells them apart may be missing. Equal values may be shown once. Results filed as inconclusive are left out. The source holds several records for some structures; these can differ, active in one and inactive in another. Activity calls are given as the source filed them. The call rests on the fitted dose curve; in most records, active means well fitted cell-killing curve with a large enough effect in the repeat runs; inconclusive means weak or mixed curves, or effect the other way; inactive means no such curve, though single readings can be large or run the other way.
On the % scale 0 is the no-effect control and ±100 the full control effect; potency means the concentration at half of the fitted maximal effect.

This experiment can be described thus: qHTS assay to identify small molecule antagonists of the thyroid receptor (TR) signaling pathway - cell viability counter screen (AID 743064). Further: nearly all actives have a fitted effect of over 50% in size. As to conditions: GH3.TRE-Luc viability, CellTiter-Fluor, 24 h; series mostly up to 70.3 µM; activity change, negative = cytotoxic: at the top concentration. From the text:
National Center for Advancing Translational Sciences [NCATS]
NIH Chemical Genomics Center [NCGC]
U.S. Environmental Protection Agency [EPA]
National Institutes of Environmental Health Sciences [NIEHS]
National Toxicology Program [NTP]
U.S. Food and Drug Administration [FDA]
Thyroid receptor (TR), a nuclear hormone receptor, plays an important role in development, proliferation, differentiation, metabolism, brain function, and cardiovascular system. […] To profile the Tox21 10K compound library in TR signaling, a cell-based GH3-TRE-Luc assay (GH3.TRE-Luc cell line, developed by the laboratory of Dr. Albertinka J. Murk, Wageningen University) was used to measure the inhibition of TR. GH3 (rat pituitary tumor) cells stably expressing a TR activity sensor consisting of two TR response elements and a luciferase reporter gene. The cytotoxicity of the Tox21 compound library against the GH3.TRE-Luc cell line was tested in parallel by measuring the cell viability using CellTiter-Fluor assay (Promega, Madison, WI) in the same wells.
Tox21 Assay Protocol Summary:
GH3.TRE-Luc cells were dispensed at 1500 cells/4 uL/well into 1536-well white solid bottom plates using a Multidrop Combi dispenser (Thermo Fisher Scientific Inc., Waltham, MA). After the assay plates were incubated at 37 C for 4 hours, 23 nL of library compound or DMSO controls was transferred to the assay plates by a pintool station (Kalypsys, San Diego, CA), followed by addition of 1 ul of T3 (1 nM, final concentration in the wells) to stimulate TR transactivation. The assay plates were incubated at 37 C for 23.5 h, and then 1 uL of CellTiter-Fluor reagent (Promega, Madision, WI) of measuring cytotoxicity was added to each well using a Bioraptr Flying Reagent Dispenser (FRD) workstation (Beckman Coulter, Indianapolis, IN, USA). The plates were incubated at 37C and 5% CO2 for additional 30 min, and fluorescence intensity was measured by a ViewLux plate reader (PerkinElmer, Shelton, CT).
Background: Quantitative high-throughput screening tests each substance at several concentrations.
Consider `CCCCCCCCCCCC[n+]1ccc2ccccc2c1`, for which the Potency is 7.5 µM (active).

Turning to `Cc1ccc(Cl)c(N)c1Cl`, the “activity change, negative = cytotoxic” value is -3.55% (inactive).

As for `CO[C@H]1C[C@H](O[C@H]2[C@H](C)[C@@H](O[C@@H]3O[C@H](C)C[C@H](N(C)C)[C@H]3O)[C@@H](C)C[C@]3(CO3)C(=O)[C@H](C)[C@@H](O)[C@@H](C)[C@@H](C)OC(=O)[C@@H]2C)O[C@@H](C)[C@@H]1O`, the “activity change, negative = cytotoxic” value was 15.6% [at 32.5 µM] (inactive).

For the molecule `Nc1ccc(N)c([N+](=O)[O-])c1`, the Potency was 32.5 µM (active).

For the molecule `C[C@H]1O[C@@H](O[C@H]2CC[C@@]3(C)[C@H](CC[C@@H]4[C@@H]3C[C@@H](O)[C@]3(C)[C@@H](C5=CC(=O)OC5)CC[C@]43O)C2)C[C@H](O)[C@@H]1O[C@H]1C[C@H](O)[C@H](O[C@H]2C[C@H](O)[C@H](O[C@@H]3O[C@H](CO)[C@@H](O)[C@H](O)[C@H]3O)[C@@H](C)O2)[C@@H](C)O1`, the “activity change, negative = cytotoxic” value is 17.5% (inactive).

With `C[C@H](Cc1ccc(O)c(O)c1)[C@@H](C)Cc1ccc(O)c(O)c1`, the Potency was 9.44 µM (active).

As for `C[S+](C)CCC(N)C(=O)O` (stereo not given), the “activity change, negative = cytotoxic” value is -2.75% (inactive).

Regarding `CN(C)CCc1c[nH]c2ccc(Cn3cncn3)cc12`, the “activity change, negative = cytotoxic” value was 22% (inactive).

For the molecule `NCCCC(=O)O`, the “activity change, negative = cytotoxic” value was 14.9% (inactive).

Consider `NC(=O)[C@@H]1CCCN1C(=O)[C@H](Cc1cnc[nH]1)NC(=O)[C@@H]1CCC(=O)N1`, for which the “activity change, negative = cytotoxic” value is 12.1% (inactive).

On to `C=C1C(CCl)(CCl)C2(Cl)C(Cl)C(Cl)C1(Cl)C2(Cl)Cl` (stereo not given), for which the Potency is 5.96 µM (active) and 67.8 µM (active).

Consider `C=C(Nc1ccc(OCC)cc1)Nc1ccc(OCC)cc1`, for which the Potency entry was “inactive”.

Consider `FC(F)(F)COCC(F)(F)F`, for which the “activity change, negative = cytotoxic” value is 23.6% (inactive).

Regarding `CC(=O)[C@]1(O)Cc2c(O)c3c(c(O)c2[C@@H](O[C@H]2C[C@H](N)[C@H](O)[C@H](C)O2)C1)C(=O)c1ccccc1C3=O`, the Potency is 0.119 µM (active).

Regarding `CCOc1cc(CC(=O)N[C@@H](CC(C)C)c2ccccc2N2CCCCC2)ccc1C(=O)O`, the “activity change, negative = cytotoxic” value was 8.21% [at 32.5 µM] (inactive).

Consider `SC1CCCCC1`, for which the “activity change, negative = cytotoxic” value is 6.2% [at 95 µM] (inactive).

In the case of `N[C@H](CO)C(=O)O`, the “activity change, negative = cytotoxic” value was 13.4% (inactive).

Turning to `CNC(=O)OCc1cccc(COC(=O)NC)n1`, the “activity change, negative = cytotoxic” value was 13.3% (inactive).

Turning to `NS(=O)(=O)c1cc(Cl)c(Cl)c(S(N)(=O)=O)c1`, the “activity change, negative = cytotoxic” value was 17.5% [at 32.5 µM] (inactive).

With `CCN1\C(=C/C=C/C=C/c2sc3ccccc3[n+]2CC)Sc2ccccc21`, the Potency was 5.96 µM (active) and 7.5 µM (active).

With `NCC1CCC(C(=O)O)CC1` (stereo not given), the “activity change, negative = cytotoxic” value is 25.4% [at 32.5 µM] (inactive).

Turning to `Cc1onc(-c2c(F)cccc2Cl)c1C(=O)N[C@@H]1C(=O)N2[C@@H]1SC(C)(C)[C@@H]2C(=O)O`, the Potency entry was “inactive”.

As to `CCOC(=O)[C@H](CCc1ccccc1)N[C@@H](C)C(=O)N1[C@H](C(=O)O)C[C@H]2CCCC[C@@H]21`, the Potency entry was “inactive”.

Take `CC(=O)N[C@@H](C=O)[C@H](O)[C@H](O)[C@@H](O)CO`: the Potency result was “inactive”.

With `COc1ccc([C@@H]2CC(=O)c3c(O)cc(O[C@@H]4O[C@H](CO[C@@H]5O[C@@H](C)[C@H](O)[C@@H](O)[C@H]5O)[C@@H](O)[C@H](O)[C@H]4O)cc3O2)cc1O`, the “activity change, negative = cytotoxic” value was 18% [at 32.5 µM] (inactive).

As for `CC(C)(C)c1ccc2c(S(=O)(=O)O)c(C(C)(C)C)ccc2c1`, the Potency entry was “inactive”.

Consider `CO/N=C(\C(=O)N[C@@H]1C(=O)N2C(C(=O)[O-])=C(C[n+]3cccc4c3CCC4)CS[C@H]12)c1csc(N)n1`, for which the “activity change, negative = cytotoxic” value was 15.5% (inactive).

`C[N+]1(CCCCC[N+]2(C)CCCC2)CCCC1`: the “activity change, negative = cytotoxic” value was 15.6% (inactive).

As to `NC[C@@H]1CC[C@@H](N)[C@@H](O[C@H]2[C@H](O)[C@@H](O[C@H]3O[C@H](CO)[C@@H](O)[C@H](N)[C@H]3O)[C@H](N)C[C@@H]2N)O1`, the “activity change, negative = cytotoxic” value was 19.8% (inactive).

For the molecule `OCC1(CO)COC(C(Cl)(Cl)Cl)OC1`, the “activity change, negative = cytotoxic” value was 29% (inactive).

For `CO/N=C(\C(=O)N[C@@H]1C(=O)N2C(C(=O)O)=C(COC(C)=O)CS[C@H]12)c1csc(N)n1` (stereo in doubt), the “activity change, negative = cytotoxic” value was 18.9% (inactive).

Regarding `N#Cc1c(N(CC(=O)O)CC(=O)O)sc(C(=O)O)c1CC(=O)O`, the “activity change, negative = cytotoxic” value is 3.93% (inactive).

Regarding `C/C=C/C1=C(C(=O)O)N2C(=O)[C@@H](NC(=O)[C@H](N)c3ccc(O)cc3)[C@H]2SC1`, the “activity change, negative = cytotoxic” value was 27.5% (inactive).

Turning to `CC1(C)S[C@@H]2[C@H](N3C(=O)C(c4ccccc4)NC3(C)C)C(=O)N2[C@H]1C(=O)O` (stereo not given in full), the “activity change, negative = cytotoxic” value was 14% (inactive).

For the molecule `CC(C)(COP(=O)(O)OP(=O)(O)OC[C@H]1O[C@@H](n2cnc3c(N)ncnc32)[C@H](O)[C@@H]1OP(=O)(O)O)C(O)C(=O)NCCC(=O)NCCS` (stereo not given in full), the “activity change, negative = cytotoxic” value was 17.1% (inactive).

Regarding `COc1cc(/C=C/C(=O)CC(=O)/C=C/c2ccc(O)c(OC)c2)ccc1O`, the Potency is 23.7 µM (active) and inactive and 13.8 µM (active).

Turning to `COC1[C@@H](O[C@@H]2O[C@H](C)[C@@H](O[C@H]3C[C@@](C)(O)[C@H](OC(=O)CC(C)C)[C@H](C)O3)[C@H](N(C)C)[C@H]2O)[C@@H](CC=O)C[C@@H](C)[C@@H](O)/C=C/C=C/C[C@@H](C)OC(=O)C[C@H]1OC(C)=O` (stereo not given in full), the “activity change, negative = cytotoxic” value is 18.3% [at 32.5 µM] (inactive).

As to `CC(C)C[C@H](NC(=O)[C@@H](COC(C)(C)C)NC(=O)[C@H](Cc1ccc(O)cc1)NC(=O)[C@H](CO)NC(=O)[C@H](Cc1c[nH]c2ccccc12)NC(=O)[C@H](Cc1cnc[nH]1)NC(=O)[C@@H]1CCC(=O)N1)C(=O)N[C@@H](CCCN=C(N)N)C(=O)N1CCC[C@H]1C(=O)NNC(N)=O`, the Potency result is “inactive”.

In the case of `O=C(O)COc1ccc(C(=O)c2cccs2)c(Cl)c1Cl`, the Potency entry was “inactive”.

As for `Cc1ccc(C(C)(C)c2ccc(C)cc2)cc1`, the “activity change, negative = cytotoxic” value is 15.2% (inactive).
